According to ChEMBL document CHEMBL1961873, “Compounds: GSK PKIS; Assays: Nanosyn kinase panel” (2012):

Target: Serine/threonine-protein kinase MARK2 (Homo sapiens) (UniProt Q7KZI7)
Conditions: at 0.1 µM
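Also: mean percent inhibition of PAR-1Balpha kinase activity, reported from the GSK PKIS screen.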

Chain of Serine/threonine-protein kinase MARK2 (Homo sapiens) (Q7KZI7 whole entry): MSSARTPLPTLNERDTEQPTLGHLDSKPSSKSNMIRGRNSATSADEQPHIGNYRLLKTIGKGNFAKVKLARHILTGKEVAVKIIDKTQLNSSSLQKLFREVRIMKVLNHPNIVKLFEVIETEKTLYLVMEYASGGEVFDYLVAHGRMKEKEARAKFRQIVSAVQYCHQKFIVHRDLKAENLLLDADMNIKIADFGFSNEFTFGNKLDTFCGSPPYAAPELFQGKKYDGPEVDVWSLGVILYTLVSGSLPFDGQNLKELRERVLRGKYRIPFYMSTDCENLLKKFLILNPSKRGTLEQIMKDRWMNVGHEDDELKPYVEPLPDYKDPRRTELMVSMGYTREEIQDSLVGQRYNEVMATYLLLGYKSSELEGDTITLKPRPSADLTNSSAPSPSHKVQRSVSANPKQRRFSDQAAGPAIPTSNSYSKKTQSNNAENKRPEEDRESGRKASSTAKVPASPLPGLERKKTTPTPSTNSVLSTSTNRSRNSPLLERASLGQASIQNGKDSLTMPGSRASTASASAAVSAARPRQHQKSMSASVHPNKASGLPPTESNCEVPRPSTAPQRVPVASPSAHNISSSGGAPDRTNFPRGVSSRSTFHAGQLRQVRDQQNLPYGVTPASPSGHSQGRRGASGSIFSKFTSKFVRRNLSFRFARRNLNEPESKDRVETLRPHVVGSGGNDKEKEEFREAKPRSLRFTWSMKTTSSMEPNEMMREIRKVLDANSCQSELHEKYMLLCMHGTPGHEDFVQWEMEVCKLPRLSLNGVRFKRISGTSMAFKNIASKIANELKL

Q: Which inhibition does the source give for `COc1cc2c(cc1Nc1nc(Nc3ccsc3C(N)=O)c3cc[nH]c3n1)N(C(=O)CN(C)C)CCC2` here?
A: 2.05%

Q: With `NS(=O)(=O)c1ccc(N/C=C2\C(=O)Nc3ccc4ncsc4c32)cc1` as the compound, how does the inhibition read?
A: 6.29%

Q: For `Fc1ccc(-c2ncn(C3CCNCC3)c2-c2ccnc(Oc3ccccc3)n2)cc1`, which inhibition is on record?
A: -1.21%

Q: How did the inhibition turn out when `Nc1nonc1-c1nc2cnccc2n1C1CCCCC1` was run?
A: 3.67%

Q: Which inhibition does the source give for `NC(=O)c1sc(-n2cnc3cc(C(F)(F)F)ccc32)cc1OCc1ccccc1Br` here?
A: -0.02%

Q: Which inhibition does the source give for `CCn1c(-c2nonc2N)nc2c(C#CC(C)(C)O)ncc(OCC3CCNCC3)c21` here?
A: 11.3%

Q: `COc1cccc(COc2cc(-n3cnc4ccccc43)sc2C(N)=O)c1` was tested. Which inhibition did it give?
A: -2.23%

Q: Which inhibition does the source give for `CCn1c(-c2nonc2N)nc2c(C#CC(C)(C)O)ncc(OC[C@@H]3CCCN3)c21` here?
A: 12.9%

Q: `CCn1c(-c2nonc2N)nc2c(C#CC(C)(C)O)nc(O[C@@H](CN)c3ccccc3)cc21` was tested. Which inhibition did it give?
A: 63.9%

Q: Which inhibition does the source give for `NS(=O)(=O)c1ccc(-c2ccc3c(NC(=O)C4CC4)n[nH]c3c2)cc1` here?
A: 0.75%

Q: `CCn1c(-c2nonc2N)nc2c(C#CCN)ncc(OCCCN)c21` was tested. Which inhibition did it give?
A: 7.01%

Q: How did the inhibition turn out when `Cc1cc(-c2ccco2)cc(C)c1/C=C/c1cncc(-c2nn[nH]n2)c1` was run?
A: 1.91%

Q: Which inhibition does the source give for `COc1cccc(-n2ncc3c(N/N=C/c4ccncc4)ncnc32)c1` here?
A: 1.24%

Q: Which inhibition does the source give for `COc1cc(C=NNc2ncnc3c2cnn3Cc2ccccc2)ccc1O` here?
A: 1.79%
